Experimental data from PubChem BioAssay (EPA / NIEHS).
Active and inactive are the calls of the source. Rule for the calls: active = hit-call score of the fitted dose curve at least 0.9, where 1 is the maximum; inactive = score below 0.9.

Read-out: Pro-epidermal growth factor (Homo sapiens) (UniProt P01133)
Experiment: LTEA_HepaRG_EGF: Life Technologies and Expression Analysis (LTEA) Assay for Epidermal growth factor (EGF) using HepaRG (AID 2283489)
Settings: mRNA level, 48 h; actives raise or lower the signal
In short: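 EGF transcript measured by Fluidigm TaqMan qRT-PCR with three housekeeping genes for normalization, 48 h after dosing HepaRG cultures in duplicate (top 100 uM, half-log steps, 0.5% DMSO vehicle). Gain or loss relative to DMSO fitted.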

Row | SMILES | outcome
1 | CCN(CC)CCOc1ccc(C(=C(Cl)c2ccccc2)c2ccccc2)cc1 | inactive
2 | CCCCC(CC)COP(=O)(OCC(CC)CCCC)OCC(CC)CCCC (configuration not stated) | inactive
3 | CC(=O)CC(c1ccccc1)c1c(O)c2ccccc2oc1=O (configuration not stated) | inactive
4 | C/C=C/c1ccc(OC)cc1 | inactive
5 | O=C(O)c1[nH]n(-c2ccc(S(=O)(=O)O)cc2)c(=O)c1N=Nc1ccc(S(=O)(=O)O)cc1 | inactive
6 | Oc1ccc(O)cc1 | inactive
7 | CC(C)c1cccc(C(C)C)c1 | inactive
8 | NC=O | inactive
9 | CCc1nc(N)nc(N)c1-c1ccc(Cl)cc1 | inactive
10 | Cn1cnc2c1c(=O)[nH]c(=O)n2C | inactive
11 | CC(=O)[C@@]1(O)CC[C@H]2[C@@H]3CCC4=CC(=O)CC[C@]4(C)[C@H]3CC[C@@]21C | inactive
12 | Cc1cn([C@H]2C=C[C@@H](CO)O2)c(=O)[nH]c1=O | inactive

Read-out: Early growth response protein 1 (EGR1) transcription factor, EGR1 (gene 1958)
Experiment: LTEA_HepaRG_EGR1: Life Technologies and Expression Analysis (LTEA) Assay for Early growth response protein 1 (EGR1) transcription factor using HepaRG (AID 2283490)
Settings: mRNA level, 48 h; actives raise or lower the signal
In short: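 Differentiated HepaRG cells in serum-free induction medium exposed 48 hours, duplicate, to 8 half-log concentrations up to 100 uM in 0.5% DMSO. EGR1 mRNA measured by TaqMan qRT-PCR, normalized to ACTB, GAPDH, POLR2A; bidirectional fit versus DMSO.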

Row | SMILES | outcome | AC50
13 | CC(=O)OCC(COC(C)=O)OC(C)=O | inactive | 
14 | CCCC(=O)O | inactive | 
15 | Cc1cc(Cc2ccc(N)c(C)c2)ccc1N | inactive | 
16 | CCCCC(CC)CO (configuration not stated) | inactive | 
17 | CC1(C)C(=O)NC(=O)N1CO | inactive | 
18 | O=C(O)CC(O)(CC(=O)O)C(=O)O | inactive | 
19 | CCCCCCC(CCCCCCCCCCC(=O)OCC(COC(C)=O)OC(C)=O)OC(C)=O (configuration not stated) | inactive | 
20 | NC1CCCCC1 | inactive | 
21 | CC(C)(O)c1ccc(CNC(=O)c2cccnc2Oc2ccc(F)cc2)cc1 | inactive | 
22 | C=CCCCCCCCCCCCC | inactive | 
23 | CC(C)OC(=O)C(C)(C)Oc1ccc(C(=O)c2ccc(Cl)cc2)cc1 | inactive | 
24 | O=C(Oc1ccccc1)c1cccc(C(=O)Oc2ccccc2)c1 | inactive | 
25 | CN(C)C(=O)NC1(c2ccccc2)CCN(CCC[C@]2(c3ccc(Cl)c(Cl)c3)CCCN(C(=O)c3ccccc3)C2)CC1 |  | 23.1 µM (active)
26 | O=C1OC(c2ccc(O)cc2)(c2ccc(O)cc2)c2ccccc21 | inactive | 
27 | CC(=O)OC1CC(C)OC(C)O1 (configuration not stated) | inactive | 
28 | O=C(O)c1cccnc1 | inactive | 
29 | NCCOCCOCCN | inactive | 
30 | O=C1O[C@H]([C@H](O)CO)C(O)=C1O | inactive | 
31 | CCN(CC)CCOc1ccc(C(=C(Cl)c2ccccc2)c2ccccc2)cc1 |  | 81.3 µM (active)
32 | CCCCC(CC)COP(=O)(OCC(CC)CCCC)OCC(CC)CCCC (configuration not stated) | inactive | 
33 | CC(=O)CC(c1ccccc1)c1c(O)c2ccccc2oc1=O (configuration not stated) | inactive | 
34 | C/C=C/c1ccc(OC)cc1 | inactive | 
35 | O=C(O)c1[nH]n(-c2ccc(S(=O)(=O)O)cc2)c(=O)c1N=Nc1ccc(S(=O)(=O)O)cc1 | inactive | 
36 | Oc1ccc(O)cc1 | inactive | 
37 | CC(C)c1cccc(C(C)C)c1 | inactive | 
38 | NC=O | inactive | 
39 | CCc1nc(N)nc(N)c1-c1ccc(Cl)cc1 | inactive | 
40 | Cn1cnc2c1c(=O)[nH]c(=O)n2C | inactive | 
41 | CC(=O)[C@@]1(O)CC[C@H]2[C@@H]3CCC4=CC(=O)CC[C@]4(C)[C@H]3CC[C@@]21C | inactive | 
42 | Cc1cn([C@H]2C=C[C@@H](CO)O2)c(=O)[nH]c1=O | inactive | 
